Measurements: PubChem BioAssay
Calls of active or inactive are those of the source.

Legend:
[1] = E. coli DRC41 culture turbidity changes, primary screen, E. coli filamentation inducer project, strain DRC41, OD650, 48 h (AID 1152);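 further: E. coli MC1000 strain DRC41 lacking acrAB efflux pump and sulA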; conditions: E. coli DRC41 (acrAB sulA), higher = more signal, called active from +8 up or from −8 down
[2] = small-molecule binders of probe aLefty1, primary screen, biochemical, small-molecule microarray, 635/667 nm fluorescence (AID 1153); conditions: higher = more signal;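 further: score merges spot fluorescence with signal-to-noise ratio from the scanned slide images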
[3] = PSAC antagonists in infected red cells, primary screen, cell-based, P. falciparum Indochina, OD700, 1 h (AID 1154); conditions: P. falciparum Indochina infected RBC osmotic lysis, higher = more signal, called active from +8 up or from −8 down
[4] = PSAC antagonists in infected red cells, primary screen, cell-based, P. falciparum Indochina, OD700, 2 h (AID 1155);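 further: lysis reports solute entry through the parasite surface anion channel PSAC; channel blockers reduce lysis of infected cells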; conditions: P. falciparum Indochina infected erythrocytes, osmotic lysis OD700; higher = more signal, called active from +8 up or from −8 down
[5] = osmotic lysis modulators in infected erythrocytes, primary screen, PSAC antagonist project, cell-based, P. falciparum Indochina, OD700, 3 h (AID 1156); conditions: higher = more signal, called active from +8 up or from −8 down
[6] = PSAC antagonists in infected red cells, primary screen, cell-based, P. falciparum Indochina, OD700, 18 h (AID 1157); conditions: P. falciparum Indochina infected erythrocytes, osmotic lysis OD700, 18 h; higher = more signal, called active from +8 up or from −8 down
[7] = modulators of S6 phosphorylation in cells, primary screen, cell-based, A549, cytoblot, luminescence, serum-stimulated (AID 1158); conditions: A549 phospho-S6 cytoblot, 5 h, higher = more signal;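 further: serum-stimulated A549 lung adenocarcinoma cells; signal is phosphorylated S6 detected by cytoblot immunostaining with HRP secondary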
[8] = target: NADPH oxidase 2 (Homo sapiens) (UniProt P04839); assay: NOX2-dependent H2O2 signal modulators, primary screen, NOX inhibitor project, cell-based, HEK293-NOX2, PMA-stimulated, Amplex Red fluorescence (AID 1159); conditions: 45 min, higher = more signal, called active from +8 up or from −8 down; further: test concentration not given here
[9] = target: NADPH oxidase 4 (Homo sapiens) (UniProt Q9NPH5); assay: NOX4-dependent H2O2 signal modulators, primary screen, NOX inhibitor project, cell-based, HEK293-NOX4, tetracycline-induced, Amplex Red fluorescence (AID 1160); conditions: 45 min, higher = more signal, called active from +8 up or from −8 down
[10] = target: NADPH oxidase 5 (Homo sapiens) (UniProt Q96PH1); assay: NOX5-dependent H2O2 signal modulators, primary screen, NOX inhibitor project, cell-based, HEK293-NOX5, Amplex Red fluorescence (AID 1161); conditions: HEK293-NOX5, ionomycin, 45 min, higher = more signal
[11] = A549 cell viability effects, profiling panel, calcein-AM fluorescence, 48 h, basal (AID 1162); conditions: higher = more signal; further: test concentration not given here
[12] = adipocyte viability effects, profiling panel, cell-based, 3T3-L1 adipocytes, calcein-AM fluorescence, 48 h, basal (AID 1163); conditions: 3T3-L1 adipocytes viability, higher = more signal; further: test concentration not given here
[13] = HepG2 cell viability effects, profiling panel, calcein-AM fluorescence, 48 h, basal (AID 1164); conditions: higher = more signal; further: test concentration not given here
[14] = MM1S cell viability effects, profiling panel, calcein-AM fluorescence, 48 h, basal (AID 1165); conditions: higher = more signal;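 further: viability of MM1S multiple myeloma cells under basal unstimulated conditions; test concentration not given here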
[15] = basal RPMI8226 viability, no added stimulus, profiling panel, cell-based, calcein-AM fluorescence, 48 h, PK04 Diversity Set (AID 1166); conditions: RPMI8226 myeloma viability, higher = more signal;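 further: cells grown under basal conditions without added stimulus; test concentration not given here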
[16] = basal HepG2 mitochondrial membrane potential changes, profiling panel, cell-based, JC-1 fluorescence, 24 h, 100 nL compound (AID 1167); conditions: higher = more signal; further: test concentration not given here
[17] = basal 3T3-L1 adipocyte mitochondrial potential changes, profiling panel, cell-based, JC-1 fluorescence, 3T3-L1 adipocytes, 24 h, 100 nL compound (AID 1168); conditions: JC-1 mitochondrial fluorescence, higher = more signal, called active from +8 up or from −8 down; further: test concentration not given here
[18] = basal RPMI8226 mitochondrial membrane potential changes, profiling panel, cell-based, JC-1 fluorescence, 24 h, 100 nL compound (AID 1169); conditions: RPMI8226 myeloma, JC-1 mitochondrial potential fluorescence, higher = more signal; further: test concentration not given here
[19] = basal MM1S mitochondrial membrane potential changes, profiling panel, cell-based, JC-1 fluorescence, 24 h, 100 nL compound (AID 1170); conditions: higher = more signal; further: test concentration not given here
[20] = A549 lung cancer cell viability effects, profiling panel, resazurin fluorescence, 24 h, PK04 Diversity Set (AID 1171); conditions: higher = more signal, called active from +8 up or from −8 down; further: test concentration not given here

Chain of NADPH oxidase 5 (Homo sapiens) (Q96PH1 whole entry, looked up): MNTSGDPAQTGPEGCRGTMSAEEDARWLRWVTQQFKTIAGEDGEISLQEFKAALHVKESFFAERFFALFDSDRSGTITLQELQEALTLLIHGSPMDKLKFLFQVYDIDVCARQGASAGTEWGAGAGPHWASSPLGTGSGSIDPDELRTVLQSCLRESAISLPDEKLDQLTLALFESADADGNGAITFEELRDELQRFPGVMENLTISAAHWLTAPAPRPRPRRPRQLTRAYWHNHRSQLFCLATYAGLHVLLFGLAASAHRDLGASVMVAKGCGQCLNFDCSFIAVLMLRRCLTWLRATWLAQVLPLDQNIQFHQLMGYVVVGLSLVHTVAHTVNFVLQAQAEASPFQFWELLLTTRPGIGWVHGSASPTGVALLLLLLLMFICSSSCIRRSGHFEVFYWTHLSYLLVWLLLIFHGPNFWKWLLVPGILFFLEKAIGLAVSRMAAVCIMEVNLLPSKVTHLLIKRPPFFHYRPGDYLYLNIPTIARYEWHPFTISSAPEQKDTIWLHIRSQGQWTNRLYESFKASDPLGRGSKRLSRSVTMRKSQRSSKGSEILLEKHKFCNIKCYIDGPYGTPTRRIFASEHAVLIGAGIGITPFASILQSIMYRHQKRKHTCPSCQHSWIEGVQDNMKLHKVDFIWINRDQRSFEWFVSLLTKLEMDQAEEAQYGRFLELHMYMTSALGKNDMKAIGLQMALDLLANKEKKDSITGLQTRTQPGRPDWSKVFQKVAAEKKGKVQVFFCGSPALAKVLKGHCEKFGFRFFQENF
Chain of NADPH oxidase 2 (Homo sapiens) (P04839 whole entry, looked up): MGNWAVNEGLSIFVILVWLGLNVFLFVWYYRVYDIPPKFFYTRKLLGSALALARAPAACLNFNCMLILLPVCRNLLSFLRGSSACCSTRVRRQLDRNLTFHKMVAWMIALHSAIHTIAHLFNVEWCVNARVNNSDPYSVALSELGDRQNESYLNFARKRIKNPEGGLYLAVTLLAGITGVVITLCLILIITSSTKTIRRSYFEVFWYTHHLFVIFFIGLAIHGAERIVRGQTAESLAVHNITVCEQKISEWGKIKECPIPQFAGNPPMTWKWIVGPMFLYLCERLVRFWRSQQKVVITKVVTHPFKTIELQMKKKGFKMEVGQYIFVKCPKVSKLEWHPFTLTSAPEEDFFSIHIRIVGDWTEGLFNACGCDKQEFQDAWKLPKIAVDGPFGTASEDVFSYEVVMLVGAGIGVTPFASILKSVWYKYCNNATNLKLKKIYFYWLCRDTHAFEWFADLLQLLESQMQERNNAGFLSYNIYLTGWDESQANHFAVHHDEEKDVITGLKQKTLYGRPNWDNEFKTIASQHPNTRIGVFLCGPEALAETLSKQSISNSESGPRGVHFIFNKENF
Chain of NADPH oxidase 4 (Homo sapiens) (Q9NPH5 whole entry, looked up): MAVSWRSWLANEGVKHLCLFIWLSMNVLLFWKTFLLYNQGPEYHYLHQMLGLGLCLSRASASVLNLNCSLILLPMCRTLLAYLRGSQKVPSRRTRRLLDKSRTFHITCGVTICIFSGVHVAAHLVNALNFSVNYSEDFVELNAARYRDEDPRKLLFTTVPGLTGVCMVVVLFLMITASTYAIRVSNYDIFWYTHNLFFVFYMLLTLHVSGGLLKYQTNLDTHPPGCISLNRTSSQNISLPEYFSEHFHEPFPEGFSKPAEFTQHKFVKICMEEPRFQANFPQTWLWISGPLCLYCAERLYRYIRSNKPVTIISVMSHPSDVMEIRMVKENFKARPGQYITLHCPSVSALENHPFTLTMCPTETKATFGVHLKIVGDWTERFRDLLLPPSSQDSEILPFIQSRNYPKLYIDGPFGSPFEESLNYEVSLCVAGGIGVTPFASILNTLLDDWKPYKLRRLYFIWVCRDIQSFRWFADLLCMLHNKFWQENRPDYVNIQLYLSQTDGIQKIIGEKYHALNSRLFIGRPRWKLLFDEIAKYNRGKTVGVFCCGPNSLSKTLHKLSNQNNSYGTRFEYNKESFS

## NC(=O)N1C(=O)C2C(C1=O)C1C=C(CCCO)C2C(c2cccs2)N1Cc1cc2c(cc1Br)OCO2 (stereo not given)
[1]
  z-score: 0.0978 (inactive)
[2]
  composite z-score: 0.254
[3]
  z-score: 17.7 (active)
[4]
  z-score: 2.3 (inactive)
[5]
  z-score: 0.865 (inactive)
[6]
  z-score: 0.872 (inactive)
[7]
  z-score: 0.413
[8]
  z-score: -0.848 (inactive)
[9]
  z-score: -0.662 (inactive)
[10]
  z-score: -1.1
[11]
  z-score: 0.89
[12]
  z-score: 1.46
[13]
  z-score: 0.78
[14]
  z-score: 0.0067
[15]
  z-score: 0.695
[16]
  z-score: 1.01
[17]
  z-score: 0.111 (inactive)
[18]
  z-score: -0.11
[19]
  z-score: -0.214
[20]
  z-score: 0.514 (inactive)

## C=CCN1C(=O)[C@@]2(O[C@@H](CCn3cc([C@H](O)c4ccccc4)nn3)[C@H]([Si](C)(C)c3ccc(OC)cc3)[C@H]2C)c2ccccc21
[1]
  z-score: 0.508 (inactive)
[2]
  composite z-score: 0.276
[3]
  z-score: 7.57 (inactive)
[4]
  z-score: 1.93 (inactive)
[5]
  z-score: 1.04 (inactive)
[6]
  z-score: 0.916 (inactive)
[7]
  z-score: 0.32
[8]
  z-score: 0.997 (inactive)
[9]
  z-score: 0.99 (inactive)
[10]
  z-score: -1.6
[11]
  z-score: -1.05
[12]
  z-score: 0.432
[13]
  z-score: -1.49
[14]
  z-score: -2.7
[15]
  z-score: -4.27
[16]
  z-score: 1.06
[17]
  z-score: -0.644 (inactive)
[18]
  z-score: -0.967
[19]
  z-score: -0.364
[20]
  z-score: -1.76 (inactive)

## CCOC(=CC(=O)OC)CC(O)c1cccc(Cl)c1 (stereo not given)
[1]
  z-score: 1.04 (inactive)
[2]
  composite z-score: -0.494
[3]
  z-score: 4.33 (inactive)
[4]
  z-score: 0.101 (inactive)
[5]
  z-score: 0.898 (inactive)
[6]
  z-score: -1.72 (inactive)
[7]
  z-score: 0.979
[8]
  z-score: 0.112 (inactive)
[9]
  z-score: -0.513 (inactive)
[10]
  z-score: -0.131
[11]
  z-score: 0.738
[12]
  z-score: 0.342
[13]
  z-score: -0.0117
[14]
  z-score: 0.221
[15]
  z-score: -1.15
[16]
  z-score: 0.363
[17]
  z-score: 0.0253 (inactive)
[18]
  z-score: -0.0603
[19]
  z-score: -0.69
[20]
  z-score: 0.0735 (inactive)

## COC(=O)C1(Cc2ccccc2)C=C2C(=C(C(C)C)C(=O)C2C)CN1 (stereo not given)
[1]
  z-score: -1.72 (inactive)
[2]
  composite z-score: 0.276
[3]
  z-score: 2.03 (inactive)
[4]
  z-score: 0.326 (inactive)
[5]
  z-score: 1.42 (inactive)
[6]
  z-score: 0.592 (inactive)
[7]
  z-score: 0.128
[8]
  z-score: -0.862 (inactive)
[9]
  z-score: -5.34 (inactive)
[10]
  z-score: -4.04
[11]
  z-score: -0.859
[12]
  z-score: 0.575
[13]
  z-score: -1.75
[14]
  z-score: -1.89
[15]
  z-score: -1.53
[16]
  z-score: -1
[17]
  z-score: -1.76 (inactive)
[18]
  z-score: 0.838
[19]
  z-score: 0.0816
[20]
  z-score: -1.33 (inactive)

## C[N+](C)(C)CCCC[C@@H]1NC(=O)[C@@H]2C[C@H](C(=O)O)[C@H](c3ccc(O)cc3)N2C1=O
[1]
  z-score: -0.105 (inactive)
[2]
  composite z-score: -0.248
[3]
  z-score: 0.277 (inactive)
[4]
  z-score: 0.156 (inactive)
[5]
  z-score: -0.0003 (inactive)
[6]
  z-score: 0.0583 (inactive)
[7]
  z-score: 0.423
[8]
  z-score: -0.0831 (inactive)
[9]
  z-score: -0.223 (inactive)
[10]
  z-score: 0.903
[11]
  z-score: -0.643
[12]
  z-score: 0.422
[13]
  z-score: 0.914
[14]
  z-score: 0.379
[15]
  z-score: -0.0923
[16]
  z-score: 0.0942
[17]
  z-score: -0.907 (inactive)
[18]
  z-score: -0.142
[19]
  z-score: -0.454
[20]
  z-score: -0.246 (inactive)

## COc1cc2c(cc1OC)CN(C(=O)[C@H]1[C@@H]3C(=O)O[C@@H](c4ccccc4)[C@@H](c4ccccc4)N3[C@@H](c3ccc(OCCO)cc3)[C@]13C(=O)Nc1ccc(C#CCCO)cc13)CC2
[1]
  z-score: 0.0836 (inactive)
[2]
  composite z-score: 0.433
[3]
  z-score: 2.66 (inactive)
[4]
  z-score: 1.8 (inactive)
[5]
  z-score: 0.796 (inactive)
[6]
  z-score: 0.802 (inactive)
[7]
  z-score: 0.142
[8]
  z-score: 1.46 (inactive)
[9]
  z-score: 0.798 (inactive)
[10]
  z-score: 1.66
[11]
  z-score: 0.269
[12]
  z-score: -0.16
[13]
  z-score: -0.142
[14]
  z-score: -0.0509
[15]
  z-score: 0.77
[16]
  z-score: -1.21
[17]
  z-score: 0.764 (inactive)
[18]
  z-score: -0.453
[19]
  z-score: -1.07
[20]
  z-score: 0.604 (inactive)

## C=CCN1C(=O)[C@]2(CC=C)N=C(c3ccc(OCCCO)cc3)O[C@@H]2c2ccccc21
[1]
  z-score: 0.987 (inactive)
[2]
  composite z-score: 0.544
[3]
  z-score: 33.2 (active)
[4]
  z-score: 34.2 (active)
[5]
  z-score: 2.64 (inactive)
[6]
  z-score: 10.6 (active)
[7]
  z-score: -0.112
[8]
  z-score: -1.13 (inactive)
[9]
  z-score: 1.08 (inactive)
[10]
  z-score: 1.09
[11]
  z-score: -1.23
[12]
  z-score: 0.931
[13]
  z-score: -1.82
[14]
  z-score: -3.48
[15]
  z-score: -3.86
[16]
  z-score: -1.12
[17]
  z-score: 2.63 (inactive)
[18]
  z-score: -1.16
[19]
  z-score: -2.38
[20]
  z-score: -1.95 (inactive)

## C=C(C(=O)CC[C@H](OC(=O)c1cccnc1)c1cccc(OCCO)c1)C(C)C
[1]
  z-score: 0.184 (inactive)
[2]
  composite z-score: 0.0327
[3]
  z-score: 14.4 (active)
[4]
  z-score: 2.83 (inactive)
[5]
  z-score: 1.76 (inactive)
[6]
  z-score: 1.04 (inactive)
[7]
  z-score: -0.0915
[8]
  z-score: 0.657 (inactive)
[9]
  z-score: -0.0784 (inactive)
[10]
  z-score: -2.05
[11]
  z-score: 0.647
[12]
  z-score: 0.47
[13]
  z-score: -0.419
[14]
  z-score: -2.44
[15]
  z-score: -1.46
[16]
  z-score: -1.03
[17]
  z-score: 0.584 (inactive)
[18]
  z-score: -0.0636
[19]
  z-score: -0.326
[20]
  z-score: 0.371 (inactive)
